IDH1 R132H inh: inhibitors of human mutant IDH1 R132H; O75874; IDH1-R132H enzyme, NADPH consumption, diaphorase/resazurin fluorescence; Potency, µM (highest dose often 76.6 µM), most hits filed as inhibitors; 390,000 tested, 0.093% active; note: nearly all actives have a fitted effect of over 65% in size
Target sequence (O75874 whole entry R132H, stated change not applied): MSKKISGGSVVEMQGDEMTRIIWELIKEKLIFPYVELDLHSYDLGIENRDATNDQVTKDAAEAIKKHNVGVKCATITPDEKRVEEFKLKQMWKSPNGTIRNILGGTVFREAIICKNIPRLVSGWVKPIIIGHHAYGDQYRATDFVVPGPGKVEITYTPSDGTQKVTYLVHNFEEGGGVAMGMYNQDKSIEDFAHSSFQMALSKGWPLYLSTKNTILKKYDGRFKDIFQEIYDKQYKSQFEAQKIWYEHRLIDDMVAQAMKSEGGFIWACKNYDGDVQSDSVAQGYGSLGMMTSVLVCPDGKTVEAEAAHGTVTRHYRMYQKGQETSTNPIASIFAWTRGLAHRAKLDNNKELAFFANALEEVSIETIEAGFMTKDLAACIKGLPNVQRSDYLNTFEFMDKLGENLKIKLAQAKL
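IDH1-R132H (0.5 ug/mL dispensed) in pH 7.5 Tris buffer was preincubated 30 min with compound, then given a substrate mix of 0.016 mM NADPH and 2 mM alpha-KG for 80 min at room temperature; remaining NADPH was read by diaphorase/resazurin fluorescence.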
Nrf2 block: inhibitors of Nrf2 signaling; A549 ARE-Fluc reporter, luciferase luminescence, 18-24 h; Potency, µM (top dose mostly 46 µM), hits mostly inhibitors; 360,000 tested, 2.1% active; note: nearly all actives have a fitted effect of over 60% in size
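A549 ARE_Fluc cells (5000/well, 5% FBS OPTI-MEM) pre-incubated 2 h, then treated with compounds 18-24 h at 37C/5% CO2 in concentration-response. CellTiter-Fluor viability read first; BugLite luciferase luminescence after 15 min at room temperature gives Nrf2 activity.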
Anesthetic bind: candidate novel general anesthetic via apoferritin binding. P02791. apoferritin/1-aminoanthracene competitive binding, fluorescence. Potency, µM (series often up to 77.5 µM), usual class: inhibitors. 350,000 tested, 0.074% active. AID 485281; note: nearly all actives have a fitted effect of over 20% in size
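In PBS, apoferritin at 10 uM is loaded with 1-AMA from a 50% saturated solution. After 10 min of compound exposure at ambient temperature, reduced 535 nm fluorescence indicates probe displacement.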
Nrf2 activator: Nrf2 pathway activation; AID 624171; AREc32 ARE-luciferase reporter (MCF7-derived line), luminescence, 24 h; Potency, µM (titrated, usually from 46.1 µM), hits mostly activators; 410,000 tested, 0.31% active; note: nearly all actives have a fitted effect of over 65% in size
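Each well held 1000 AREc32 cells, which were incubated with compound for 24 hr at 37 deg C after overnight attachment, and ARE reporter activity was quantified by firefly luciferase luminescence.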
A549 viability: A549 cytotoxicity, counter-screen for Nrf2 inhibitors | A549 ARE-Fluc cells, CellTiter-Fluor viability, 18-24 h | Potency, µM (top dose mostly 46 µM), usual class: inhibitors | 390,000 tested, 0.16% active
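A549 ARE-Fluc cells in 5% FBS OPTI-MEM, 5000 cells/well, rested 2 h then exposed to compounds in concentration-response for 18-24 h at 37 °C. Viability by CellTiter-Fluor fluorescence (Ex 405/Em 525) after 30 min; luciferase luminescence (BugLite, 15 min, RT) read afterwards.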
Giardia killer: kills Giardia lamblia. activity change, % at 7.66 µM, hits read low. Giardia lamblia trophozoite viability. 340,000 tested, 0.15% active; in the data active = activity change below about -80%; inconclusive = between about -30% and that limit;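 note: parasites exposed to compound for two days anaerobically before the ATP read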
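Giardia lamblia trophozoites (100 cells/well) were incubated with compounds for 48 h at 37 deg C under anaerobic conditions. Viability was read as ATP content by one-step luminescence after 15-30 min at room temperature.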
Each line names hits and unclear results; the compound was inactive in the other large screens; ! = not active in a repeat. Only some compounds are listed: those with a hit (about 2.3% of all), similar ones and a draw of the others. Unless noted, calls come from the whole dose curve; as a rule, active = well fitted curve in the direction sought with a large enough effect; inconclusive = small, poorly fitted or top-dose-only effect, or another doubt; inactive = no such curve, though single readings can be large; an effect the other way counts as inactive or inconclusive.

CCOc1ccc(OCC)c(NS(=O)(=O)c2cc(-c3onc(C)c3C)ccc2OC)c1	none (no result: Giardia killer)
Cc1c(Cl)cccc1-n1c(SCC(=O)NCc2ccccc2)nc2n[nH]c(C)c2c1=N	none (no result: Nrf2 block, Giardia killer)
COc1ccc2c(c1)CCc1c(C(=O)Nc3c(C)nn(Cc4ccc(Cl)cc4)c3C)noc1-2	none (no result: Giardia killer)
CCOc1ccc(OCC(=O)N2CCN(S(=O)(=O)c3ccccc3)CC2)cc1	none (no result: Nrf2 block, Anesthetic bind, A549 viability, Giardia killer)
CNc1nc(-c2ccccn2)nnc1-c1ccccc1	Nrf2 block 11µM, A549 viability inconclusive
O=C(NC(=S)Nc1cccc2cccnc12)c1ccccc1	Nrf2 block inconclusive, Nrf2 activator 4.5µM
Cc1noc(C)c1-c1ccc2ncnc(NCc3ccco3)c2c1	none (no result: IDH1 R132H inh, Nrf2 activator, Giardia killer)
COc1ccccc1Cc1c(-c2cccc(Br)c2)nc2ccc(Cl)cn12	none (no result: IDH1 R132H inh, Nrf2 block, Anesthetic bind, A549 viability, Giardia killer)
COc1ccc(OC)c(NC(=O)c2cn(CC(C)C)c(=O)c3cc(OC)c(OC)cc23)c1	none (no result: Giardia killer)
O=C(/C=C/c1ccco1)OCc1nnc(-c2ccc(Cl)cc2)o1	Nrf2 block inconclusive, Anesthetic bind inconclusive, Nrf2 activator 14µM
CCC1(C)Cc2c(sc3nnn(Cc4ccccc4Cl)c(=O)c23)CO1 (stereo unspecified)	Nrf2 block 15µM, Anesthetic bind inconclusive
O=C(NCCC1CCCCN1S(=O)(=O)c1ccc(Cl)cc1)C(=O)NCc1ccncc1 (stereo unspecified)	Nrf2 block 21µM (no result: Anesthetic bind)
O=C(CC1C(=O)NCCN1Cc1cccc(F)c1F)NCCCC1CCCC1 (stereo unspecified)	Anesthetic bind 32µM
O=[N+]([O-])c1ccccc1S(=O)(=O)NC1CCCCCCC1	Nrf2 block inconclusive, Anesthetic bind inconclusive
COC(=O)[C@@]1(C(C)C)N=C(c2cc(OC)c(OC)c(OC)c2)[C@]2(O1)C(=O)N(C)c1ccc(Br)cc12	none (no result: IDH1 R132H inh, Nrf2 block, Anesthetic bind, A549 viability, Giardia killer)
O=C(Nc1ccccc1C(=O)N/N=C/c1ccco1)c1ccc(F)cc1	Nrf2 activator 2.82µM
CC1CCCCN1C(=O)Nc1cccc(Cl)c1 (stereo unspecified)	Anesthetic bind 22µM
C/C(=N\NC(=O)c1ccccc1NC(=O)c1ccc(Cl)cc1)c1ccncc1	Nrf2 block inconclusive, Giardia killer -96
O=C(COc1ccc(Cl)cc1Cl)Nc1ccccn1	Nrf2 block inconclusive, Giardia killer -101
CC(C)(C)OC(=O)NCCCNc1ncnc2ccc(-c3ccc4c(c3)OCO4)cc12	none (no result: IDH1 R132H inh, Anesthetic bind, Nrf2 activator, Giardia killer)
Cc1ccc(S(=O)(=O)N2CCN(C(=O)CSC3CCCC3)CC2)c(C)c1	Nrf2 block 25.9µM
O=S(=O)(c1ccc(Cl)s1)N1CCN(C/C=C/c2ccccc2)CC1	Nrf2 block 10µM, Anesthetic bind inconclusive
Nc1ccc(C2CCCc3nonc32)c2nonc12 (stereo unspecified)	Anesthetic bind 18µM
CC(C)NC(=O)c1cnc(N2CCN(c3ccccn3)CC2)c2ccccc12	Nrf2 block inconclusive
COc1ccc(NC(=O)c2cc([N+](=O)[O-])ccc2O)cc1	Nrf2 block inconclusive, A549 viability inconclusive, Giardia killer -89.5
Cc1ccc(C(=O)NNC(=S)NC(=O)c2ccc(Cl)cc2Cl)cc1	Nrf2 block 21µM
NC(=NCCCCCCN=C(N)/N=C(\N)Nc1ccc(Cl)cc1)/N=C(\N)Nc1ccc(Cl)cc1	Nrf2 block 23.1µM!, Anesthetic bind inconclusive, A549 viability inconclusive
CN(C)c1ccc(C(C(=O)NC2CCCCC2)N(Cc2ccco2)C(=O)c2snc(C(N)=O)c2N)cc1 (stereo unspecified)	Nrf2 block 15µM, A549 viability inconclusive
CC(C)CC(=O)/C=C/n1c(=S)oc2ccccc21	Nrf2 activator 11.2µM
CCSc1ncnc2nc[nH]c12	none (no result: IDH1 R132H inh, Anesthetic bind, Nrf2 activator)
COc1ccc(N2CCN(C(=S)Nc3cccc(C)c3C)CC2)cc1	Nrf2 block 26µM, A549 viability inconclusive
N#Cc1nc(Nc2ccc(-c3ccccc3)cc2)nc(NC2CCCC2)n1	Nrf2 block inconclusive (no result: IDH1 R132H inh, Anesthetic bind, Nrf2 activator, Giardia killer)
